According to PubChem BioAssay AID2751 (The Scripps Research Institute Molecular Screening Center, 2010):
Screen size: about 320,000 compounds; about 2,200 (0.69%) were called active. This is one part of a sample in which actives are shown more often than they occur. Values without a mark were called inactive. No stated cut-off is given here; in the data, active means inhibition above about 43%; inactive means the rest.

molecular target: Prolyl endopeptidase-like (Homo sapiens) (UniProt Q4J6C6); test: human PREPL activity-probe blockers – biochemical, fluorescence polarization, primary screen (AID 2751); conditions: recombinant PREPL, fluorescence polarization activity-based probe; at 5.96 µM; stronger effect = higher value;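 further: 0% = enzyme with DMSO and 100% = wells lacking enzyme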
Sequence (Q4J6C6 whole entry, looked up): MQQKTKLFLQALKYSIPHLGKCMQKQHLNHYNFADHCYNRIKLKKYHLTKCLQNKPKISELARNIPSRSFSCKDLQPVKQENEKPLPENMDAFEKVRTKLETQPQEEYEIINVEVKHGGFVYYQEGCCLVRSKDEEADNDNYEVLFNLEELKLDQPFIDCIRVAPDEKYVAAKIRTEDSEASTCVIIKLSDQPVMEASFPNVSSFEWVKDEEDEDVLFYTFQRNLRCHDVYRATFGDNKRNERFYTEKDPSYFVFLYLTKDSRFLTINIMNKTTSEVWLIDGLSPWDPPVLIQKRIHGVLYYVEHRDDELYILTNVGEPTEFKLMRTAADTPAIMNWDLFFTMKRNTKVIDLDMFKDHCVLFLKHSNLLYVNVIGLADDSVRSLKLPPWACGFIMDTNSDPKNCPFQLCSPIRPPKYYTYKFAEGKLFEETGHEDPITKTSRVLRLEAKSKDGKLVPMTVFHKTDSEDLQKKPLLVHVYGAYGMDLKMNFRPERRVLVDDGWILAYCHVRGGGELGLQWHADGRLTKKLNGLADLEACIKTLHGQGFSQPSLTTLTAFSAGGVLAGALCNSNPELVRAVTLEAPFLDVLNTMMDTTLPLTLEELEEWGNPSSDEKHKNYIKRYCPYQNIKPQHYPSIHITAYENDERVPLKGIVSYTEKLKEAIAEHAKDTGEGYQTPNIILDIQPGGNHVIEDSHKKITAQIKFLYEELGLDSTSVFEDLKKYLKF

`CC[C@@H](C)[C@@H]1CN([C@@H](C)CN2CCC[C@H]2CN2C(N)=NC[C@H]2C(C)C)C(=N)N1CCc1ccc(Cl)c(Cl)c1` was tested, and the inhibition was 63.3% (active).
In the case of `C[C@@H](CN1CCC[C@H]1CN1C(N)=NC[C@@H]1Cc1ccccc1)N1C[C@@H](Cc2ccccc2)N(CCCC2CCCC2)C1=N`, the inhibition is reported as 54.6% (active).
In the case of `O=C(NNc1c2ccccc2nc2ccccc12)c1cc2ccccc2cc1O`, the inhibition is reported as 68.7% (active).
In the case of `CC(=O)Nc1ccc(S(=O)(=O)Nc2ccc(N3CCCCC3)cc2)cc1`, the inhibition is reported as 59.6% (active).
With `CC1CCN(C(=O)c2ccc3c(c2)NC(=O)CN3)CC1` the inhibition was 57.5% (active).
`COc1cc2c(cc1O)[C@H](Cc1ccc(Oc3cc(C[C@@H]4NCCc5cc(OC)c(O)cc54)ccc3O)cc1)NCC2` was tested, and the inhibition was 46.2% (active).
For `O=C(NCc1ccccn1)c1ccc2nc(-c3ccco3)c(-c3ccco3)nc2c1`, the inhibition was 46.4% (active).
In the case of `O=S(=O)(O)Oc1c[nH]c2ccccc12`, the inhibition is reported as 44.5% (active).
`COC(=O)Cc1nc2ccccc2[nH]1` was tested, and the inhibition was 47.1% (active).
In the case of `Oc1c(CN2CCCC2)cc(COCc2ccccc2)c2cccnc12`, the inhibition is reported as 63.8% (active).
With `Oc1c(CN2CCN(c3ccc(F)cc3)CC2)cc(Cl)c2cccnc12` the inhibition was 53.5% (active).
For `O=C(OCC(=O)N1CCN(c2ccccc2)CC1)c1ccc([N+](=O)[O-])s1`, the inhibition was 54.8% (active).
With `COCCN(CCOC)c1nc(N)c2c(N)nc3c(c2c1C#N)CC(=O)N3Cc1ccc(Cl)cc1` the inhibition was 47.7% (active).
With `C[N+](C)(CCCCCC[N+](C)(C)CCCN1C(=O)c2cccc3cccc(c23)C1=O)CCCN1C(=O)c2cccc3cccc(c23)C1=O` the inhibition was 47.7% (active).
For `COc1ccc2cc(C(=O)C3CCCN(C(=O)c4sc(C)nc4C)C3)ccc2c1` (stereo not given), the inhibition was 47.9% (active).
With `CC(C)n1cnc2c(NCc3ccccc3)cc(N[C@@H](CO)Cc3ccccc3)cc21` the inhibition was 62% (active).
`CCC(CO)Oc1cc(NCc2ccccc2)c2ncn(C3CCCC3)c2c1` (stereo not given) was tested, and the inhibition was 43.8% (active).
For `CC(C)n1cnc2c(NCc3ccccc3)cc(OCC3CCN(C)CC3)cc21`, the inhibition was 83.8% (active).
With `Cc1ccc(Nc2ccccc2N)cc1` the inhibition was 47.5% (active).

First: CCCC[C@@H]1CN=C(N)N1CCc1cccc(F)c1
Second: CCCCN1C(N)=NC[C@@H]1Cc1ccccc1
The inhibition of the first is lower: -6.23% for the first, 17.4% for the second.

First: NC1=NC[C@@H](Cc2ccc(O)cc2)N1CC1CCCCC1
Second: O=C(OCc1nc2ccccc2[nH]1)C1CCCCC1
The inhibition of the first is lower: 9.91% for the first, 10.5% for the second.

First: O=C(C1Cc2ccccc2CN1C(=O)c1ccco1)N1CCN(c2ccccc2)CC1 (stereo not given)
Second: C[C@H](NC(=O)c1ccccc1Cl)C(=O)OCC(=O)N1CCN(c2ccccc2)CC1
The inhibition of the first is lower: 12.9% for the first, 13.3% for the second.

First: CCOC(=O)c1ccc(N/C(=N/S(=O)(=O)c2ccccc2)c2ccccc2)cc1
Second: O=S(=O)(c1ccccc1)N1CN(Cc2ccc(F)cc2)c2nc3ccccc3nc21
The inhibition of the first is higher: -3.53% for the first, -7.37% for the second.

Going from `O=C(NCc1cccnc1)c1ccc(CS(=O)(=O)c2ccc(Br)cc2)o1` to `COC(=O)COc1ccc(S(=O)(=O)Nc2ccc(NC(C)=O)cc2)cc1`, the inhibition rises from -17% to 3.49%.

Going from `CNC[C@H]1Oc2c(NC(=O)C3CCCCC3)cccc2C(=O)N([C@H](C)CO)C[C@@H]1C` to `CCn1nc(C)cc1C(=O)N1CCCC(C(=O)c2cccc(OC)c2)C1` (stereo not given), the inhibition falls from 1.75% to -1.89%.

First: COc1ccc(-c2cc(C(=O)Nc3ccccc3O)c3ccccc3n2)cc1
Second: CCC(CO)Oc1cc(NC(=O)c2cccc3ccccc23)c2ncn(C(C)C)c2c1 (stereo not given)
The inhibition of the first is lower: 15.1% for the first, 18.7% for the second.

Going from `Cc1noc(C)c1COC(=O)c1cc2ccccc2cc1O` to `CCOC(=O)c1cnc(Nc2nc3ccccc3o2)nc1CSC(=S)N1CCCCC1`, the inhibition falls from 3.42% to -5.51%.

First: Cc1ccc(S(=O)(=O)C2C(=O)NC3(C)CC2c2ccccc2O3)cc1 (stereo not given)
Second: CC(OC(=O)c1ccc(S(=O)(=O)N2CCOCC2)cc1)c1ccccc1 (stereo not given)
The inhibition of the first is lower: -1.08% for the first, -0.7% for the second.

Compared with `CC(=O)Nc1ccc(S(=O)(=O)Nc2ccc(N3CCOCC3)c(F)c2)cc1`, `Cc1cccnc1NC(=O)c1cccc(S(=O)(=O)N2CCN(c3ccc(F)cc3)CC2)c1` is lower in inhibition: 13.1% for the first, -7.81% for the second.

First: CC1CCN(C(=O)c2ccc3c(=O)n4c(nc3c2)CCCCC4)CC1
Second: CC1CCN(C(=O)c2ccc(CSc3ccc(Cl)cc3)cc2)CC1
The inhibition of the first is lower: 10.4% for the first, 18.7% for the second.

Compared with `CCN(C(=O)COC(=O)C1CCN(S(=O)(=O)c2ccc(C)c(C)c2)CC1)C1CCS(=O)(=O)C1` (stereo not given), `CCCn1c(SCC(=O)Nc2ccc(C)c(S(=O)(=O)N3CCOCC3)c2)n[nH]c1=O` is lower in inhibition: 16.8% for the first, 3.91% for the second.

First: CC[C@H]1CN2CCc3cc(OC)c(OC)cc3[C@@H]2C[C@@H]1C[C@H]1NCCc2cc(OC)c(OC)cc21
Second: COc1ccc2c(c1)CCNC2Cc1ccc(OC)c(O)c1 (stereo not given)
The inhibition of the first is higher: 17.4% for the first, 11.1% for the second.

Going from `CCOc1ccc(N2C(=O)/C(=C/c3ccc(C)o3)N(C)C2=S)cc1` to `CCn1c(=S)sc2c(=O)n(CC(=O)Nc3ccc(OC)cc3)c(C)nc21`, the inhibition rises from 6.35% to 7.88%.

Going from `CC(C)n1c(CN2CCN(Cc3ccccc3)CC2)nc2ccccc21` to `O=C(CN1CCN(c2ccc(F)cc2)CC1)Nc1ccccc1`, the inhibition rises from -13.9% to 9.77%.

Going from `Cc1ccc(C(=O)NNC(=O)CSc2nnc3ccccn23)cc1` to `Nc1ccc(C(=O)Nc2ccccc2N)cc1`, the inhibition falls from -1.75% to -1.77%.

First: COCCNC(=O)Nc1ccc2nc(-c3ccco3)c(-c3ccco3)nc2c1
Second: COc1cccc2c1OCC(C(=O)NCc1ccc(Cl)cc1Cl)=C2
The inhibition of the first is higher: 39.5% for the first, -4.06% for the second.

Compared with `O=C1CSc2ccc(C(=O)NCc3ccccn3)cc2N1`, `O=C(COC(=O)c1ccc(Cl)nc1)NCc1ccc2c(c1)OCO2` is higher in inhibition: 4.19% for the first, 8.45% for the second.

Compared with `COc1ccccc1CNC(=O)CSc1nc(=O)n(Cc2ccncc2)c2c1CCC2`, `CCN(CC)CCn1c2c(c(SCC(=O)Nc3ccc(C(C)C)cc3)nc1=O)CCC2` is higher in inhibition: 2.55% for the first, 23.1% for the second.

First: O=C(NC1CCCC1)C(=O)c1c[nH]c2ccccc12
Second: O=C(CN(C(=O)c1csnn1)c1ccc(Br)cc1)NC1CCCC1
The inhibition of the first is higher: 9.2% for the first, 5.56% for the second.

First: NC(=O)CSc1c[nH]c2ccccc12
Second: COc1ccc(CC(=O)N[C@@H](CCSC)c2nc3ccccc3[nH]2)cc1
The inhibition of the first is higher: 7.6% for the first, 5.96% for the second.

Going from `C=CCNC(=O)c1sc(SC)cc1-c1ccc(Cl)cc1` to `CCC(CO)Oc1cc(NC(=O)c2ccc(Cl)cc2)c2ncn(C(C)C)c2c1` (stereo not given), the inhibition rises from 1.62% to 13%.

First: Clc1cccc(CN2COc3c(cc(Cl)c4cccnc34)C2)c1
Second: CC(C)(CNC(=O)c1ccc(Cl)c(S(=O)(=O)N2CCc3ccccc3C2)c1)N1CCOCC1
The inhibition of the first is higher: 2.86% for the first, -27.3% for the second.

Going from `COc1cc(C)cc(CN2CCC(Cc3ccccc3)CC2)c1O` to `CCc1cc(=O)oc2cc(C)cc(OCC(=O)N3CCC[C@@H]3C(=O)O)c12`, the inhibition rises from -5.3% to -4.62%.

Compared with `NC[C@H](Cc1ccccc1)NCCc1cc(C(F)(F)F)cc(C(F)(F)F)c1`, `CC(C)N(Cc1ccccc1)C(=O)COC(=O)c1cnccn1` is higher in inhibition: -11.6% for the first, -8.35% for the second.

Compared with `CCN(CC)CC(=O)Nc1sc2c(c1C(=O)c1ccccc1C)CCC2`, `CCN(Cc1ccccc1)C(=O)CN1C(=S)NC(C)(C)CC1C` (stereo not given) is lower in inhibition: 5.23% for the first, -2.69% for the second.

Compared with `COc1ccc(C(=O)COC(=O)c2ccc([N+](=O)[O-])s2)cc1OC`, `COc1ccc(/C(O)=C2/C(=O)C(=O)N(CC3CCCO3)C2c2ccc(OC)c(OC)c2)cc1` (stereo not given) is lower in inhibition: 34.6% for the first, 1.2% for the second.

Going from `O=C(CCCCCN1C(=O)c2cccc3cccc(c23)C1=O)NCc1ccco1` to `O=C1c2cccc3cccc(c23)C(=O)N1CCCCCc1n[nH]c(=S)o1`, the inhibition falls from 5.95% to 1.95%.

Compared with `Cc1ccc(C(C)NC(=O)Cn2nc(C)c([N+](=O)[O-])c2C)cc1` (stereo not given), `CC(CNc1ccc([N+](=O)[O-])cc1)NC(=O)c1ccccc1Br` (stereo not given) is lower in inhibition: 11.6% for the first, 4.76% for the second.

Compared with `O=C(Nc1cccc(S(=O)(=O)N2CCOCC2)c1)C12CC3CC(CC(C3)C1)C2`, `O=C(Nc1ccc([N+](=O)[O-])cc1)C1CC12CCC2` (stereo not given) is lower in inhibition: 12.3% for the first, 1.87% for the second.

Compared with `COc1ccc(C(=O)C2CCCN(C(=O)c3cnsn3)C2)c(C)c1` (stereo not given), `CC(OC(=O)/C=C/c1ccccc1)C(=O)NC1CCCCC1C` (stereo not given) is lower in inhibition: 13.4% for the first, -7.55% for the second.

Going from `CC(C)C[C@H](CO)Nc1nc(N(C)c2cccc(Cl)c2)c2ncn(C(C)C)c2n1` to `CCC(CO)Oc1cc(NC(=O)c2cccc(F)c2)c2ncn(C(C)C)c2c1` (stereo not given), the inhibition falls from 12.1% to 3.94%.

First: CN(C)c1nccc(NCc2ccccc2)c1C#N
Second: COC(=O)[C@]1(Cc2ccccc2)N[C@H](CN(C)S(=O)(=O)c2ccc(OC(F)(F)F)cc2)[C@@H]2C(=O)N(Cc3ccccc3)C(=O)[C@@H]21
The inhibition of the first is lower: 3.08% for the first, 8.99% for the second.

Going from `COC(CNC(=O)Cn1ncc2ccsc2c1=O)OC` to `CCCc1cc(=O)[nH]c2nnc(SCC(=O)Nc3nnc(SCC)s3)n12`, the inhibition falls from 6.98% to 0.4%.

Compared with `O=S(=O)(NCC1CC1)c1ccc(F)c(Cl)c1`, `Cc1ccc(Nc2nc(Cl)c(C=O)s2)cc1` is higher in inhibition: -5.91% for the first, -3.94% for the second.

`Cc1cc(OC(C)C(=O)NC2CC(C)(C)NC(C)(C)C2)c2c(C)cc(=O)oc2c1` (stereo not given) was tested, and the inhibition was 2.31%.
